# Data: PubChem BioAssay AID1159580 (chemical genetic matrix, 2015)
# About 2,000 (36%) of roughly 5,500 compounds were called active. Another 18% or so got no clear call; they are omitted. The list shows a part of the results. Unmarked numbers belong to inactive results. Cut-off read from the data, not from the text of the source: active = normalized growth mostly below about 0.91 (no sharp cut-off); inconclusive = no clear call, values can overlap the other calls; inactive = mostly above about 0.92.
# Test: chemical genetic growth profiling, strain panel (AID 1159580);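 note: tested at 20 µM; growth read once vehicle control cultures reached saturation at 30 °C; 1 = growth at the plate median or of vehicle wells; lower values mean less growth of the strain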
# Conditions: S. cerevisiae deletion strains, growth OD
# [1] = locus YDL101C, strain DUN1, stronger effect = lower value
# [2] = locus YHR030C, strain SLT2, stronger effect = lower value
# [3] = locus YDR150W, strain NUM1, stronger effect = lower value
# [4] = locus YGR078C, strain PAC10, stronger effect = lower value
# [5] = locus YPL055C, strain LGE1, stronger effect = lower value
smiles,measurement,setting,value
OC(CSc1ccccc1)CN1CCN(c2nc(-c3ccccc3)ns2)CC1 (stereo not drawn),normalized growth,"locus YAR019C, strain CDC15, stronger effect = lower value",0.991
same,normalized growth,"locus YBL105C, strain PKC1, stronger effect = lower value",0.977
same,normalized growth,"locus YBR135W, strain CKS1, stronger effect = lower value",0.993
same,normalized growth,"locus YBR136W, strain MEC1, stronger effect = lower value",0.977
same,normalized growth,"locus YBR160W, strain CDC28, stronger effect = lower value",0.982
same,normalized growth,"locus YDL017W, strain CDC7, stronger effect = lower value",0.989
same,normalized growth,"locus YDL028C, strain MPS1, stronger effect = lower value",0.99
same,normalized growth,[1],0.98
same,normalized growth,"locus YDL108W, strain KIN28, stronger effect = lower value",0.99
same,normalized growth,"locus YDL132W, strain cdc53, stronger effect = lower value",0.996
same,normalized growth,"locus YDL214C, strain PRR2, stronger effect = lower value",0.932
same,normalized growth,"locus YDR052C, strain DBF4, stronger effect = lower value",0.981
same,normalized growth,"locus YDR054C, strain cdc34, stronger effect = lower value",0.977
same,normalized growth,"locus YDR226W, strain ADK1, stronger effect = lower value",0.989
same,normalized growth,"locus YDR477W, strain SNF1, stronger effect = lower value",0.931
same,normalized growth,"locus YER123W, strain YCK3, stronger effect = lower value",0.908
same,normalized growth,"locus YER133W, strain GLC7, stronger effect = lower value",0.941
same,normalized growth,"locus YFL009W, strain cdc4, stronger effect = lower value",0.987
same,normalized growth,"locus YFL029C, strain CAK1, stronger effect = lower value",0.983
same,normalized growth,"locus YFR003C, strain YPI1, stronger effect = lower value",0.989
same,normalized growth,"locus YFR019W, strain FAB1, stronger effect = lower value",0.93
same,normalized growth,"locus YFR028C, strain CDC14, stronger effect = lower value",0.984
same,normalized growth,"locus YGR040W, strain KSS1, stronger effect = lower value",0.915
same,normalized growth,"locus YGR052W, strain FMP48, stronger effect = lower value",0.993
same,normalized growth,"locus YGR092W, strain DBF2, stronger effect = lower value",0.935
same,normalized growth,[2],0.941
same,normalized growth,"locus YHR079C, strain IRE1, stronger effect = lower value",0.962
same,normalized growth,"locus YHR082C, strain KSP1, stronger effect = lower value",0.983
same,normalized growth,"locus YHR205W, strain SCH9, stronger effect = lower value",0.921
same,normalized growth,"locus YIL147C, strain SLN1, stronger effect = lower value",0.987
same,normalized growth,"locus YJL095W, strain BCK1, stronger effect = lower value",0.947
same,normalized growth,"locus YJL128C, strain PBS2, stronger effect = lower value",0.945
same,normalized growth,"locus YJL157C, strain FAR1, stronger effect = lower value",0.915
same,normalized growth,"locus YJR016C, strain ILV3, stronger effect = lower value",0.982
same,normalized growth,"locus YJR066W, strain TOR1 (second series), stronger effect = lower value",0.888
same,normalized growth,"locus YJR066W, strain TOR1, stronger effect = lower value",1.01
same,normalized growth,"locus YKL048C, strain ELM1, stronger effect = lower value",0.954
same,normalized growth,"locus YKL067W, strain YNK1, stronger effect = lower value",0.943
same,normalized growth,"locus YKL101W, strain HSL1, stronger effect = lower value",0.927
same,normalized growth,"locus YKL193C, strain SDS22, stronger effect = lower value",0.987
same,normalized growth,"locus YKL203C, strain TOR2, stronger effect = lower value",0.989
same,normalized growth,"locus YLR113W, strain HOG1, stronger effect = lower value",0.847 (active)
same,normalized growth,"locus YLR133W, strain CKI1, stronger effect = lower value",0.935
same,normalized growth,"locus YLR403W, strain SFP1, stronger effect = lower value",0.9
same,normalized growth,"locus YML070W, strain DAK1, stronger effect = lower value",0.9
same,normalized growth,"locus YMR001C, strain CDC5, stronger effect = lower value",0.983
same,normalized growth,"locus YMR205C, strain PFK2 (second series), stronger effect = lower value",0.944
same,normalized growth,"locus YMR277W, strain FCP1, stronger effect = lower value",0.991
same,normalized growth,"locus YNL006W, strain LST8, stronger effect = lower value",0.997
same,normalized growth,"locus YNL020C, strain ARK1, stronger effect = lower value",0.935
same,normalized growth,"locus YNL161W, strain CBK1, stronger effect = lower value",0.98
same,normalized growth,"locus YNL183C, strain NPR1, stronger effect = lower value",0.972
same,normalized growth,"locus YNL207W, strain RIO2, stronger effect = lower value",0.987
same,normalized growth,"locus YNL222W, strain SSU72, stronger effect = lower value",0.991
same,normalized growth,"locus YNL307C, strain MCK1 (second series), stronger effect = lower value",0.927
same,normalized growth,"locus YOL078W, strain AVO1, stronger effect = lower value",0.98
same,normalized growth,"locus YOL136C, strain PFK27, stronger effect = lower value",0.903
same,normalized growth,"locus YOR061W, strain CKA2, stronger effect = lower value",0.936
same,normalized growth,"locus YOR119C, strain RIO1, stronger effect = lower value",0.994
same,normalized growth,"locus YOR231W, strain MKK1, stronger effect = lower value",0.882
same,normalized growth,"locus YOR329C, strain SCD5, stronger effect = lower value",0.982
same,normalized growth,"locus YPL031C, strain PHO85, stronger effect = lower value",0.952
same,normalized growth,"locus YPL153C, strain RAD53, stronger effect = lower value",0.937
same,normalized growth,"locus YPL204W, strain HRR25, stronger effect = lower value",0.932
same,normalized growth,"locus YPL209C, strain IPL1, stronger effect = lower value",0.981
same,normalized growth,"locus YPL256C, strain CLN2, stronger effect = lower value",0.889
same,normalized growth,"locus YPR025C, strain CCL1, stronger effect = lower value",0.987
same,normalized growth,"locus YPR106W, strain ISR1, stronger effect = lower value",0.976
same,normalized growth,"locus YPR111W, strain DBF20, stronger effect = lower value",0.961
same,normalized growth,"strain NNK1, stronger effect = lower value",0.973
same,normalized growth,"strain TSCII, stronger effect = lower value",0.984
OC(CSc1ccccc1)CN1CCN(c2ccc(C(F)(F)F)cn2)CC1 (stereo not drawn),normalized growth,"locus YAL013W, strain DEP1, stronger effect = lower value",1.01
same,normalized growth,"locus YBR229C, strain ROT2, stronger effect = lower value",1
same,normalized growth,[1],1.01
same,normalized growth,"locus YDL134C, strain PPH21, stronger effect = lower value",0.185 (active)
same,normalized growth,[3],0.87
same,normalized growth,"locus YEL061C, strain CIN8, stronger effect = lower value",0.657 (active)
same,normalized growth,[4],1
same,normalized growth,[2],0.203 (active)
same,normalized growth,"locus YHR087W, strain rtc3, stronger effect = lower value",0.994
same,normalized growth,"locus YJR043C, strain POL32, stronger effect = lower value",0.991
same,normalized growth,"locus YJR075W, strain HOC1, stronger effect = lower value",1
same,normalized growth,"locus YLR039C, strain RIC1, stronger effect = lower value",0.591 (active)
same,normalized growth,"locus YLR058C, strain SHM2 (second series), stronger effect = lower value",1.01
same,normalized growth,"locus YLR085C, strain ARP6, stronger effect = lower value",0.387 (active)
same,normalized growth,"locus YLR262C, strain YPT6, stronger effect = lower value",0.468 (active)
same,normalized growth,"locus YML094W, strain GIM5, stronger effect = lower value",0.686 (active)
same,normalized growth,"locus YMR219W, strain ESC1, stronger effect = lower value",1
same,normalized growth,"locus YMR263W, strain SAP30, stronger effect = lower value",0.966
same,normalized growth,"locus YMR307W, strain GAS1, stronger effect = lower value",0.698
same,normalized growth,"locus YNL153C, strain GIM3, stronger effect = lower value",1.03
same,normalized growth,"locus YNL298W, strain CLA4 (second series), stronger effect = lower value",0.601 (active)
same,normalized growth,"locus YNL322C, strain KRE1, stronger effect = lower value",1.01
same,normalized growth,"locus YNR030W, strain Alg12, stronger effect = lower value",0.668 (active)
same,normalized growth,[5],0.898
same,normalized growth,"locus YPL241C, strain CIN2, stronger effect = lower value",0.763 (active)
same,normalized growth,"locus YPR135W, strain CTF4, stronger effect = lower value",0.442 (active)
COc1ccccc1N1CCN(CC(O)COc2cccc3ccccc23)CC1 (stereo not drawn),normalized growth,"locus YAL040C, strain CLN3, stronger effect = lower value",0.993
same,normalized growth,"locus YCL061C, strain MRC1 (second series), stronger effect = lower value",0.992
same,normalized growth,[3],0.998
same,normalized growth,"locus YDR363W, strain ESC2, stronger effect = lower value",0.965
same,normalized growth,"locus YER002W, strain NOP16, stronger effect = lower value",1.02
same,normalized growth,[4],0.978
same,normalized growth,"locus YNL175C, strain NOP13, stronger effect = lower value",1.01
same,normalized growth,"locus YNL197C, strain WHI3, stronger effect = lower value",1.04
same,normalized growth,"locus YNL224C, strain SQS1, stronger effect = lower value",0.99
same,normalized growth,"locus YOR083W, strain WHI5 (second series), stronger effect = lower value",1.02
same,normalized growth,[5],0.976
